The text below walks through data of PubChem BioAssay (NCATS).

Records with an inconclusive call do not appear. Unmarked numbers belong to inactive results. The source made the active and inactive calls. Calls follow the shape of the dose curve; as a rule, active = well fitted cell-killing curve with a large enough effect; inconclusive = small, poorly fitted or top-dose-only effect, or effect the other way; inactive = no such curve, though single readings can be large or run the other way.
Potency is read from the fitted curve at half-maximal effect.

A short description of this assay: Quantitative High-Throughput drug screen in 47 multiple myeloma cell lines against the NCATS MIPE library collection: KMS11_JCRBsus cell viability assay (AID 1919873). Also: nearly all actives have a fitted effect of over 50% in size.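 As to viability (% of control): 100% = DMSO-only wells and 0% = media-only wells without cells.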 To be noted: KMS11 myeloma viability, CellTiter-Glo ATP luminescence, 48 h; series mostly up to 45.8 µM; viability (% of control): at the top concentration. The essentials: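 qHTS format: cells plated (500/well), pin-dosed with MIPE 4.0 compounds, kept 48 h at 37 °C. Readout was CellTiter-Glo luminescence, median RLU.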
As for `NC(=O)Cc1cccc(C(=O)c2ccccc2)c1N`, the “viability (% of control)” value was 85.1%.

For `C[C@H](Cn1cnc2c(N)ncnc21)OCP(=O)(O)O`, the “viability (% of control)” value is 122%.

Turning to `Oc1ccc(OCc2ccccc2)cc1`, the “viability (% of control)” value was 87.3%.

On to `CC(=O)O[C@H]1C(=O)[C@@]2(C)C([C@H](OC(=O)c3ccccc3)[C@]3(O)C[C@H](OC(=O)[C@H](O)[C@@H](NC(=O)c4ccccc4)c4ccccc4)C(C)=C1C3(C)C)[C@]1(OC(C)=O)CO[C@@H]1C[C@@H]2O` (some centres not stated), for which the “viability (% of control)” value is 11.7%.

Regarding `CCCCN(CCCC)CCC(O)c1cc2c(Cl)cc(Cl)cc2c2cc(C(F)(F)F)ccc12` (configuration not stated), the “viability (% of control)” value was 123%.

`CCc1nc(N)nc(N)c1-c1ccc(Cl)cc1`: the Potency was 16.6 µM (active).

Consider `C[C@@H](c1ncncc1F)[C@](O)(Cn1cncn1)c1ccc(F)cc1F`, for which the “viability (% of control)” value is 91.1%.

As to `CN(C)[C@@H](CCOc1cccc2ccccc12)c1ccccc1`, the Potency was 23.5 µM (active).

For the compound `O=c1c(O)c(-c2ccc(O)cc2O)oc2cc(O)cc(O)c12`, the “viability (% of control)” value is 98.1%.

As for `CN(C)CCc1c[nH]c2ccc(Cn3cncn3)cc12`, the “viability (% of control)” value is 78.5%.

For the compound `CC(=O)N1CCN(c2ccc(OC[C@H]3CO[C@](Cn4ccnc4)(c4ccc(Cl)cc4Cl)O3)cc2)CC1`, the Potency was 18.7 µM (active).

`C=CCc1cc(OC)c(O)c(C(=O)NCCO)c1`: the “viability (% of control)” value is 114%.
